Measurements: PubChem BioAssay (NCATS)
Results filed as inconclusive are left out. Calls of active or inactive are those of the source. The call rests on the fitted dose curve; in most records, active means well fitted inhibition curve with a large enough effect; inconclusive means small, poorly fitted or top-dose-only effect; inactive means flat fitted curve, though single readings scatter.

What follows are compounds tested on DFO2036 (assay: qHTS profiling for inhibitors of Plasmodium falciparum proliferation (AID 504749; further: nearly all actives have a fitted effect of over 60% in size;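 on activity, negative = inhibition: 0% = DMSO vehicle and full inhibition = artemisinin control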)). Details: P. falciparum in erythrocytes, SYBR Green DNA, 72 h; series mostly up to 28.7 µM; activity, negative = inhibition: at the top concentration.
Source text: NIH National Institute of Allergy and Infectious Diseases [NIAID] NIH Chemical Genomics Center [NCGC] MLPCN Grant: None Assay Provider: Xinzhuan Su, NIAID NCGC Assay Overview: Plasmodium falciparum is a virulent malarial parasite that kills 1-2 million people worldwide each year. Transmitted by mosquitoes, the sporozoite form of the parasite enters the blood stream to infect hepatocytes, where they become merozoites that infect red blood cells (erythrocytes). Within erythrocytes, merozoites begin a […] cycle of growth and division, after which the parasite is released to infect new red blood cells. Gametocytes, which form within erythrocytes as well, circulate in the bloodstream and are ingested by the mosquito, thereby completing the life cycle. To profile malarial isolates for differential chemical responses and to identify inhibitors of malarial growth, an assay that measures P. falciparum growth and replication within erythrocytes was employed. This assay uses a DNA binding fluorescent dye (SYBR Green) to detect parasite DNA following cell lysis. Because mature erythrocytes lack DNA, only Plasmodium-derived DNA is detected.
NCGC Assay Protocol Summary: The SYBR Green viability assay was adapted from a method described previously (Plouffe et al., 2008). For screening 3 ul culture medium was dispensed into 1536 well black clear bottom plates (Aurora Biotechnologies) using a Multidrop Combi (Thermo Fisher Scientific Inc.), 23 nL compounds in DMSO were added by a pin tool (Kalypsys), and 5 ul of erythrocytes infected with P. falciparum (0.3% parasitemia, 2.5% hematocrit final concentration) were added. The plates were incubated at 37 C in a humidified incubator in 5% CO2 for 72 h, and 2 ul lysis buffer (20 mM Tris HCl, 10 mM EDTA, 0.16% saponin, 1.6% triton X, 10X SYBR Green I supplied as 10,000X […] by Invitrogen) was added to each well. The plates were mixed for 25 sec with gentle shaking and incubated overnight at room temperature in the dark. The following morning, fluorescence intensity at 485(14) nm excitation and 535(25) nm emission wavelengths was measured on an EnVision (Perkin Elmer) plate reader. Plate reads were normalized relative to the control inhibitor (0.29 uM artemisinin) and vehicle (DMSO) wells present on each plate and then corrected by an algorithm using vehicle-only control plates at the beginning and end of the compound plate stack.
Potency means the concentration at half of the fitted maximal effect.

SMILES	Potency	activity, negative = inhibition
CC[C@H]1CN2CCc3cc(OC)c(OC)cc3[C@H]2C[C@@H]1C[C@@H]1NCCc2cc(OC)c(OC)cc21	316 nM (active)	
C[C@H]1C[C@@H]2[C@@H]([C@@H](O)C[C@@]3(C)[C@H]2CC[C@]3(O)C(=O)CO)[C@@]2(C)C=CC(=O)C=C12		4.95% [at 12.8 µM] (inactive)
O=C(O)CO.[NH2-].[NH2-].[Pt+2]		13.8% (inactive)
COc1c(N2C[C@@H]3CCCN[C@H]3C2)c(F)cc2c(=O)c(C(=O)O)cn(C3CC3)c12		-29.5% (inactive)
CC=CC1=C(C(=O)O)N2C(=O)[C@H](NC(=O)[C@H](N)c3ccc(O)cc3)[C@@H]2SC1		-2.78% (inactive)
Nc1ccn([C@@H]2O[C@H](CO)[C@H](O)C2(F)F)c(=O)n1	282 nM (active)	
COc1cc(C(=O)NS(=O)(=O)c2ccccc2C)ccc1Cc1cn(C)c2ccc(NC(=O)OC3CCCC3)cc12		-6.72% (inactive)
CCC1=C[C@@H]2CN(C1)Cc1c([nH]c3ccccc13)[C@@](C(=O)OC)(c1cc3c(cc1OC)N(C)[C@@H]1[C@@](O)(C(=O)OC)[C@H](OC(C)=O)[C@]4(CC)C=CCN5CC[C@]31[C@@H]54)C2	2510 nM (active)	
Nc1ccn([C@@H]2CS[C@H](CO)O2)c(=O)n1	inactive	
COC(=O)C1=C(C)NC(C)=C(C(=O)OCCN2CCN(C(c3ccccc3)c3ccccc3)CC2)C1c1cccc([N+](=O)[O-])c1 (stereo not given)	1780 nM (active)	
CN1c2cc(O)c(N=NC(N)=O)cc2CC1S(=O)(=O)O (stereo not given)		-4.45% (inactive)
Nc1ccc(S(=O)(=O)Nc2ncccn2)cc1		4.3% [at 12.8 µM] (inactive)
COC(=O)C[C@](O)(CCCC(C)(C)O)C(=O)O[C@@H]1C(OC)=C[C@]23CCCN2CCc2cc4c(cc2[C@H]13)OCO4	22.4 nM (active)	
CC1(C)O[C@@H]2C[C@@H]3[C@H]4C[C@@H](F)C5=CC(=O)C=C[C@]5(C)[C@@]4(F)[C@@H](O)C[C@]3(C)[C@]2(C(=O)CO)O1		10.2% (inactive)
O=c1[nH]c(=O)n(C2CCCO2)cc1F (stereo not given)		1.58% (inactive)
